# Data taken from PubChem BioAssay AID2314 (National Center for Advancing Translational Sciences (NCATS), 2010).
# Among all 300,000 compounds or so, about 37,000 (12%) were called active. The full list was thinned out, with actives kept by preference. Unmarked numbers belong to inactive results. Cut-off read from the data, not from the text of the source: active = max response mostly above about 13% (no sharp cut-off); inactive = mostly below about 14%.
# Assay: Cycloheximide Counterscreen for Small Molecule Inhibitors of Shiga Toxin; note: read at 38.3 µM for the half of the compounds with a filed dose; 0% is about no effect
# Details: cell reporter, cycloheximide protein synthesis inhibition counterscreen; stronger effect = higher value
row,SMILES,max response
1,Cc1nn(C)c(C)c1Sc1ccccc1N,1.39%
2,Cc1cc(C)cc(NC(=O)C2CCN(c3nc(C)cc(C)n3)CC2)c1,-2.08%
3,CCCn1c(C2CCCN2c2nc(-c3ccc(OC)cc3)cs2)nc2ccccc21 (stereo unspecified),3.07%
4,C/C(CC(=O)N1CCN(C=O)CC1)=N\NC(=O)c1ccc(Br)cc1,7.55%
5,Cc1cccc(NC(=O)Cn2c(=O)n(Cc3ccccc3)c(=O)c3c(C)c(C)sc32)c1,-2.17%
6,CCC(C)(C)c1ccc(Oc2ccc(NC(=O)COC(=O)C3=COCCO3)cc2)cc1,5.65%
7,Cc1ccccc1C(=O)N1CCC(C(=O)Nc2ccc(S(=O)(=O)N(C)C(C)C)cc2)CC1,4.98%
8,O=C(NCCCc1ccccc1)C1CCC(=O)N(CCc2ccc(Cl)cc2)C1 (stereo unspecified),12% (active)
9,OCCN1CCN(c2nnc(-c3ccccc3)c3ccccc23)CC1,-4.91%
10,O=C(NCCc1ccccc1)C(=O)NCC1OCCN1S(=O)(=O)c1cccs1 (stereo unspecified),8.94% (active)
11,COC(=O)c1sccc1NC(=O)c1csc2c1CCCC2,11.4%
12,c1ccc2sc(SNC3CCCCC3)nc2c1,43.3% (active)
13,Brc1ccccc1/C=N/Nc1nc2ccccc2o1,35.3% (active)
14,Cc1nnc(SCC(=O)N/N=C/c2cn(-c3ccccc3)nc2-c2ccc(F)cc2)n1-c1ccccc1,10.2%
15,O=C(N/N=C/c1ccc2c(c1)OCO2)C(=O)N1CCCC1,46.6% (active)
16,CCCc1cc(-c2nc(-c3ccc(C)cc3)cs2)ccn1,39.7% (active)
17,Cc1ccc(C(=O)OCc2nc(N)nc(Nc3ccccc3C)n2)cc1,-0.878%
18,O=C(NCCc1ccccn1)c1cccnc1Oc1ccc(Cl)cc1,0.291%
19,COc1ccc(C(=O)Nc2ccc(C3(C#N)CCCC3)cc2)cc1OC,20.7% (active)
20,COc1ccc(CN2CCCC(N3CCc4ccccc4C3)C2)c(O)c1 (stereo unspecified),-0.856%
21,Cc1cccn2cc(-c3cccc(S(=O)(=O)N4CCCCC4)c3)nc12,15.4% (active)
22,C/C(=C/c1ccccc1)C(=O)N1CCN(c2ccccc2)CC1,20%
23,CC(=O)Nc1ccc(C(=O)Nc2nc(-c3cc(C)n(Cc4ccccc4)c3C)cs2)cc1,-2.65%
24,CC(NC(=O)c1ccco1)C(=O)Nc1nc(-c2ccccn2)cs1 (stereo unspecified),-2.97%

row,SMILES,max response
1,CC(NC(=O)Nc1cccc([N+](=O)[O-])c1)c1ccc2c(c1)OCO2 (stereo unspecified),-0.734%
2,CN(C)c1ccc(/C=N/Nc2cc(N3CCOCC3)nc(N3CCOCC3)n2)cc1,-1.93%
3,CCOC(=O)C1(CCc2ccccc2)CCN(Cc2ccco2)CC1,8.52%
4,COC(=O)[C@@H]1CC[C@H](C)[C@@H](c2ccc(C)cc2)N1C(=O)c1ccc(/C=N/O[C@H](C)c2cn([C@@H]3COC[C@H]3O)nn2)cc1,-2.13%
5,COC(=O)c1c(NC(=O)CN(c2ccc(C)c(C)c2)S(C)(=O)=O)sc2c1CCCC2,-3.45%
6,CC(C)c1ccc(OCC(=O)N2CCCN(C)CC2)cc1,14.8%
7,CCCC(C(=O)NC1CCCC1)N(C(=O)Cn1nnc(-c2ccc(C)o2)n1)c1cccc(O)c1 (stereo unspecified),-3.39%
8,Cc1ccc(CNCc2ccc3c(c2)OCO3)c(C)c1,0.612%
9,CCc1ccc(CNC(=O)CCc2nc(-c3cccs3)no2)cc1,-4.69%
10,COC(=O)c1ccc(CSc2ccc3nnc(-c4ccccc4)n3n2)o1,15.3%
11,CCN(CC)CCNc1nc(-c2ccc(OC(F)F)cc2)c(C)s1,-2.43%
12,COc1ccc(NC(=O)c2cccc(NC(=O)c3ccco3)c2)c(OC)c1,-3.4%
13,Cc1ccc(-n2c(SCC(=O)Nc3ccc4c(c3)OCO4)nnc2-c2ccccn2)cc1,-4.03%
14,O=C(CSc1ccsc1[N+](=O)[O-])N1CCCCC1,26.9%
15,O=C1CCCN1CCCNC(=S)Nc1ccc(F)c(Cl)c1,11.5%
16,CCOc1cccc(-c2nnc(SCC(=O)NC3CC3)n2C)c1,5.85%
17,CCCOc1cccc(C(=O)NCCCNC(=O)c2cccnc2)c1,-1.77%
18,CC/C(=N\NC(=O)c1c(C)nc2ccccn12)c1ccc(Cl)cc1,6.12%
19,Cc1ccc(NC(=O)Nc2cccc(C(F)(F)F)c2)nc1,9.81%
20,CC(=O)Nc1ccc(NC(=O)COc2ccc(-c3ccccc3)cc2)cc1,1.23%
21,O=C(CCN1CCN(C/C=C/c2ccccc2)CC1)Nc1ccccc1Cl,-2.77%
22,Brc1ccc(C2=NCCC(c3ccccc3)O2)cc1 (stereo unspecified),6.52%
23,O=C(O)c1ccc(NC(=O)c2ccc(COc3ccc(Cl)cc3)o2)cc1,2.26%
24,COc1ccc(CCNC(=O)CSCc2ccc(Br)cc2)cc1OC,1.16%

row,SMILES,max response
1,CCC(C(=O)Nc1ccc2c(c1)OCCO2)c1ccccc1 (stereo unspecified),19.2% (active)
2,CC(CC(=O)Nc1ccc(F)cc1F)S(=O)(=O)c1ccc2c(c1)NC(=O)CO2 (stereo unspecified),2.18%
3,Cc1nnc(NC(=O)C(c2ccccc2)c2ccccc2)s1,-6.29%
4,O=C(Cc1cccs1)Nc1nnc(C2CC2)s1,8.46%
5,Cc1cc(C(=O)NNC(=S)NC(C)c2ccccc2)cs1 (stereo unspecified),-2.7%
6,CCCOC(=O)C1=C(C)NC2=C(C(=O)C(C(=O)OC)C(C)C2)C1c1ccc(N(C)C)cc1 (stereo unspecified),12.3%
7,COc1ccc(C(CNC(=O)c2cccnc2SC)N2CCOCC2)cc1 (stereo unspecified),-3.3%
8,CN(C(=O)CSc1nnc(-c2n[nH]c3ccccc23)o1)c1ccccc1,15.1% (active)
9,COc1ccccc1S(=O)(=O)c1c(C)cc(C)[nH]c1=O,-6.18%
10,Cn1c(=O)[nH]c(=O)c2c1nc(CN1CCN(c3ccccc3F)CC1)n2CCc1ccccc1,2.36%
11,CC(NC(=O)CCCC1CCCCC1)c1ccc(S(N)(=O)=O)cc1 (stereo unspecified),-1.75%
12,COc1ccc(CC(=O)N2N=C(C)CC2(O)C(F)(F)F)cc1 (stereo unspecified),15.5%
13,COc1cc(Cl)c(C)cc1NC(=O)CSc1nnc(-c2ccco2)n1CC(C)C,-3.52%
14,CCCCCCCCn1c2c(c(=N)c3c1CCC3)CCCC2,-1.22%
15,COc1ccc(-c2cn(-c3ccc(C)cc3)c(=O)n2CC(=O)Nc2ccc(OC)c(OC)c2)cc1,12.3%
16,CC(=O)OC(C(=O)NCCc1ccccc1)c1cccnc1 (stereo unspecified),-0.715%
17,CCc1ccc2oc(-c3ccc(N)cc3)nc2c1,38.2% (active)
18,CCOC(=O)C1=C(CSc2nnnn2C)N(C)C(=O)NC1c1ccccc1 (stereo unspecified),-4.86%
19,Cn1c(CCCOc2ccc(Cl)cc2Cl)n[nH]c1=S,16.1% (active)
20,COc1cccc(C(O)Cc2nc3ccccc3n2C)c1OC (stereo unspecified),20.6% (active)
21,Cc1nn(C)c(Cl)c1CN1CCC(Oc2ccc(C(=O)N3CCCC3)cc2)CC1,0.779%
22,O=C(NCCc1c[nH]c2ccccc12)c1cccc(Br)c1,27.9% (active)
23,CN=C1S/C(=C\c2c(OC)cc(OC)cc2OC)C(=O)N1C,-4.61%
24,O=S(=O)(Nc1ccccc1Cl)c1cccc2nsnc12,1.19%

row,SMILES,max response
1,COc1cc(/C=N/Nc2nc3ccccc3s2)ccc1O,72.3% (active)
2,CC(Nc1nc(C(F)(F)F)nc2ccccc12)c1cccs1 (stereo unspecified),-5.02%
3,CC1CCC2(CC1)NC(=O)N(Cc1nnc(-c3cccs3)o1)C2=O (stereo unspecified),7.72%
4,CC(C)CC(=O)c1c[nH]c(C(=O)NCc2ccccc2)c1,-3.39%
5,Cc1cc(Nc2ccc(C(=O)N3CCCCC3)cc2)c2cccc(C)c2n1,-1.19%
6,COc1cc(NC(=O)C2=C(C)OCCS2)c(Cl)cc1C(=O)NCCN1CCN(C)CC1,-6.54%
7,CCOc1ccc2nc(NCCNS(=O)(=O)c3ccccc3)c(C#N)cc2c1,25.7% (active)
8,O=C(CN1C(=O)NC2(CCCCC2)C1=O)NCCc1c[nH]c2ccccc12,-0.529%
9,O=C(Nc1ccccc1-c1ccccc1)c1cccs1,5.16%
10,O=C(CSc1nnc(-c2ccncc2)o1)NCc1ccc(Cl)cc1,-4.87%
11,CCO[C@@H]1OC(C(N)=O)=C[C@H](c2ccc(Br)cc2)[C@H]1CCCO,-0.863%
12,Cc1ccccc1-n1cc(CNC(=O)C2CCC(=O)N(C3CC3)C2)cn1 (stereo unspecified),-1.75%
13,CC1=C[C@H]2Cc3cc(C)cc(C)c3S(=O)(=O)[C@@H]2C=C1,-2.12%
14,CC(=O)NS(=O)(=O)c1ccc(NC(=O)C2C3C=CC(C3)C2C(=O)O)cc1 (stereo unspecified),-2.43%
15,CCOc1ccc(/C=N/OCC(=O)NCc2cccs2)cc1,-5.69%
16,COCCn1cnc2c1c(=O)n(CC(=O)NN)c(=O)n2Cc1ccccc1,-14.6%
17,CC(c1ccco1)N(C(=O)COc1ccccc1[N+](=O)[O-])c1ccccn1 (stereo unspecified),20.7%
18,O=C(Cn1c(=S)nc2ccccn21)N1CCc2ccccc2C1,22.4% (active)
19,CCCn1c(C(O)c2cc(OC)ccc2OC)nc2ccccc21 (stereo unspecified),-2.36%
20,Cc1cc(C)n(-c2ccc(NC(=O)C3CCCCN3C(=O)c3cccs3)cc2)n1 (stereo unspecified),7.2%
21,Cc1ccc(Nc2ncnc3c2cnn3C)c(C)c1,1.06%
22,COc1cccc(CNC(=O)CCC2CCCN(Cc3ccc(OC(F)F)cc3)C2)c1 (stereo unspecified),-2.71%
23,COc1ccc(-c2ccc(OC(=O)NC3CCS(=O)(=O)C3)cc2)cc1 (stereo unspecified),28.5% (active)
24,Cc1ccc(OC(=O)c2cncc(Br)c2)c(C)c1,-1.19%
